According to PubChem BioAssay AID1159580 (chemical genetic matrix, 2015):
About 2,000 (36%) of roughly 5,500 compounds were called active. About 18% were inconclusive and are not listed. Some of the results follow. Values without a mark were called inactive. Rule as the data show it: active = normalized growth mostly below about 0.91 (no sharp cut-off); inconclusive = no clear call, values can overlap the other calls; inactive = mostly above about 0.92.

Test: chemical genetic growth profiling, strain panel (AID 1159580);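 also: tested at 20 µM; growth read once vehicle control cultures reached saturation at 30 °C; 1 = growth at the plate median or of vehicle wells; lower values mean less growth of the strain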
Conditions: S. cerevisiae deletion strains, growth OD

## OC(CNCc1ccc(Cl)cc1)CO/N=C\C1=C(Cl)c2cc(Cl)ccc2OC1 (stereo not given)
Locus YAR019C, strain CDC15, active compounds read low
  normalized growth: 0.962
Locus YBL105C, strain PKC1, active compounds read low
  normalized growth: 0.981
Locus YBR135W, strain CKS1, active compounds read low
  normalized growth: 0.981
Locus YBR136W, strain MEC1, active compounds read low
  normalized growth: 0.957
Locus YBR160W, strain CDC28, active compounds read low
  normalized growth: 0.988
Locus YDL017W, strain CDC7, active compounds read low
  normalized growth: 0.986
Locus YDL028C, strain MPS1, active compounds read low
  normalized growth: 0.975
Locus YDL101C, strain DUN1, active compounds read low
  normalized growth: 0.987
Locus YDL108W, strain KIN28, active compounds read low
  normalized growth: 0.967
Locus YDL132W, strain cdc53, active compounds read low
  normalized growth: 0.979
Locus YDL214C, strain PRR2, active compounds read low
  normalized growth: 0.925
Locus YDR052C, strain DBF4, active compounds read low
  normalized growth: 0.989
Locus YDR054C, strain cdc34, active compounds read low
  normalized growth: 0.98
Locus YDR226W, strain ADK1, active compounds read low
  normalized growth: 0.97
Locus YDR477W, strain SNF1, active compounds read low
  normalized growth: 0.974
Locus YER123W, strain YCK3, active compounds read low
  normalized growth: 0.867
Locus YER133W, strain GLC7, active compounds read low
  normalized growth: 0.933
Locus YFL009W, strain cdc4, active compounds read low
  normalized growth: 0.976
Locus YFL029C, strain CAK1, active compounds read low
  normalized growth: 0.963
Locus YFR003C, strain YPI1, active compounds read low
  normalized growth: 0.981
Locus YFR019W, strain FAB1, active compounds read low
  normalized growth: 0.921
Locus YFR028C, strain CDC14, active compounds read low
  normalized growth: 0.96
Locus YGR040W, strain KSS1, active compounds read low
  normalized growth: 0.97
Locus YGR052W, strain FMP48, active compounds read low
  normalized growth: 1
Locus YGR092W, strain DBF2, active compounds read low
  normalized growth: 0.928
Locus YHR030C, strain SLT2, active compounds read low
  normalized growth: 0.871
Locus YHR079C, strain IRE1, active compounds read low
  normalized growth: 0.931
Locus YHR082C, strain KSP1, active compounds read low
  normalized growth: 0.966
Locus YHR205W, strain SCH9, active compounds read low
  normalized growth: 0.949
Locus YIL147C, strain SLN1, active compounds read low
  normalized growth: 0.969
Locus YJL095W, strain BCK1, active compounds read low
  normalized growth: 0.915
Locus YJL128C, strain PBS2, active compounds read low
  normalized growth: 0.933
Locus YJL157C, strain FAR1, active compounds read low
  normalized growth: 0.971
Locus YJR016C, strain ILV3, active compounds read low
  normalized growth: 0.991
Locus YJR066W, strain TOR1 (second series), active compounds read low
  normalized growth: 1
Locus YJR066W, strain TOR1, active compounds read low
  normalized growth: 0.944
Locus YKL048C, strain ELM1, active compounds read low
  normalized growth: 0.931
Locus YKL067W, strain YNK1, active compounds read low
  normalized growth: 0.937
Locus YKL101W, strain HSL1, active compounds read low
  normalized growth: 0.923
Locus YKL193C, strain SDS22, active compounds read low
  normalized growth: 0.981
Locus YKL203C, strain TOR2, active compounds read low
  normalized growth: 0.983
Locus YLR113W, strain HOG1, active compounds read low
  normalized growth: 0.87
Locus YLR133W, strain CKI1, active compounds read low
  normalized growth: 0.96
Locus YLR403W, strain SFP1, active compounds read low
  normalized growth: 0.996
Locus YML070W, strain DAK1, active compounds read low
  normalized growth: 0.924
Locus YMR001C, strain CDC5, active compounds read low
  normalized growth: 0.985
Locus YMR205C, strain PFK2 (second series), active compounds read low
  normalized growth: 0.949
Locus YMR277W, strain FCP1, active compounds read low
  normalized growth: 0.981
Locus YNL006W, strain LST8, active compounds read low
  normalized growth: 0.99
Locus YNL020C, strain ARK1, active compounds read low
  normalized growth: 0.963
Locus YNL161W, strain CBK1, active compounds read low
  normalized growth: 0.983
Locus YNL183C, strain NPR1, active compounds read low
  normalized growth: 0.932
Locus YNL207W, strain RIO2, active compounds read low
  normalized growth: 0.97
Locus YNL222W, strain SSU72, active compounds read low
  normalized growth: 0.979
Locus YNL307C, strain MCK1 (second series), active compounds read low
  normalized growth: 0.934
Locus YOL078W, strain AVO1, active compounds read low
  normalized growth: 0.984
Locus YOL136C, strain PFK27, active compounds read low
  normalized growth: 0.921
Locus YOR061W, strain CKA2, active compounds read low
  normalized growth: 0.969
Locus YOR119C, strain RIO1, active compounds read low
  normalized growth: 0.957
Locus YOR231W, strain MKK1, active compounds read low
  normalized growth: 0.918
Locus YOR329C, strain SCD5, active compounds read low
  normalized growth: 0.977
Locus YPL031C, strain PHO85, active compounds read low
  normalized growth: 0.975
Locus YPL153C, strain RAD53, active compounds read low
  normalized growth: 0.984
Locus YPL204W, strain HRR25, active compounds read low
  normalized growth: 0.994
Locus YPL209C, strain IPL1, active compounds read low
  normalized growth: 0.981
Locus YPL256C, strain CLN2, active compounds read low
  normalized growth: 0.864
Locus YPR025C, strain CCL1, active compounds read low
  normalized growth: 0.981
Locus YPR106W, strain ISR1, active compounds read low
  normalized growth: 0.963
Locus YPR111W, strain DBF20, active compounds read low
  normalized growth: 0.962
Strain NNK1, active compounds read low
  normalized growth: 0.959
Strain TSCII, active compounds read low
  normalized growth: 0.979

## CC1(C)CCC2=C(O1)c1ccccc1C(=O)C2=O
Locus YAL013W, strain DEP1, active compounds read low
  normalized growth: 0.879 (active)
Locus YAL040C, strain CLN3, active compounds read low
  normalized growth: 1.02
Locus YCL061C, strain MRC1 (second series), active compounds read low
  normalized growth: 0.876 (active)
Locus YDR150W, strain NUM1, active compounds read low
  normalized growth: 0.857 (active)
Locus YDR363W, strain ESC2, active compounds read low
  normalized growth: 0.706 (active)
Locus YER002W, strain NOP16, active compounds read low
  normalized growth: 1
Locus YGR078C, strain PAC10, active compounds read low
  normalized growth: 0.977
Locus YMR263W, strain SAP30, active compounds read low
  normalized growth: 0.956
Locus YNL175C, strain NOP13, active compounds read low
  normalized growth: 0.973
Locus YNL197C, strain WHI3, active compounds read low
  normalized growth: 0.926
Locus YNL224C, strain SQS1, active compounds read low
  normalized growth: 1
Locus YOR083W, strain WHI5 (second series), active compounds read low
  normalized growth: 0.938
Locus YPL055C, strain LGE1, active compounds read low
  normalized growth: 0.769 (active)
Locus YPL241C, strain CIN2, active compounds read low
  normalized growth: 0.861 (active)
